Measured values from the supplement of paper PMC10498489.
Hit rate of the full screen: of about 2,300 compounds, about 330 (14%) showed activity.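 How the source made its calls: active = median modified Z-score above 1.96; inactive = 1.96 or below.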 Only a sample is shown.

Test system: HepG2 Srxn1-GFP reporter cells (+30 nM CDDO-Me)
Experiment: Srxn1-GFP intensity median modified Z-score relative to plate median; higher = stronger NRF2 / oxidative stress reporter activation, active = hit call of the paper
Settings: 10 µM; exposure time: 24h
Summary of the method: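 HepG2 Srxn1-GFP BAC reporter cells were seeded at 20,000 per well in 96-well plates and co-exposed for 24 h to compound at 10 μM and an NRF2 activator at 30 nM, with DMSO at ≤0.1%, in three replicate plates. Cells were fixed with formaldehyde, stained with Hoechst and imaged by confocal microscopy, and cytoplasmic GFP was measured per cell, with images holding under 100 cells discarded. The reported value is the median over replicates of each plate's modified Z-score of GFP intensity. For this score, scaling used 1.4826 × median absolute deviation.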

| Compound | Srxn1-GFP intensity median modified Z-score |
| --- | --- |
| Cc1cc2c(C(C)C)c(O)c(O)c(C=O)c2c(O)c1-c1c(C)cc2c(C(C)C)c(O)c(O)c(C=O)c2c1O [euspeclibcmpd2093] | 3.73 (active) |
| Cc1cc2c(C(C)C)c(O)c(O)c(C=O)c2c(O)c1-c1c(C)cc2c(C(C)C)c(O)c(O)c(C=O)c2c1O [euspeclibcmpd1471] | 3.88 (active) |
| CN1C2CCC1CC(OC(=O)C(CO)c1ccccc1)C2 (stereo not given) [euspeclibcmpd2059] | -0.875 (inactive) |
| CC[C@@]1(O)C(=O)OCc2c1cc1n(c2=O)Cc2cc3ccccc3nc2-1 [euspeclibcmpd1447] | -0.602 (inactive) |
| COP(=O)(OC)C(O)C(Cl)(Cl)Cl (stereo not given) [euspeclibcmpd866] | 3.07 (active) |
| CCC(COC(=O)c1cc(OC)c(OC)c(OC)c1)(c1ccccc1)N(C)C (stereo not given) [euspeclibcmpd1183] | -0.264 (inactive) |
| Oc1ccc2c3c1OC1[C@@H](O)CC[C@@]4(O)[C@@H](C2)N(CC2CCC2)CC[C@]314 (stereo not given in full) [euspeclibcmpd978] | 0.208 (inactive) |
| COC(=O)C(c1ccccc1)C1CCCCN1 (stereo not given) [euspeclibcmpd885] | -0.181 (inactive) |
| CN(C)C(=O)Oc1cccc([N+](C)(C)C)c1 [euspeclibcmpd207] | 0.0711 (inactive) |
| CC(C)c1cc2c(c(O)c1O)[C@@]1(C(=O)O)CCCC(C)(C)C1CC2 (stereo not given in full) [euspeclibcmpd2302] | 5.33 (active) |
| c1ccc2c(c1)Nc1ccccc1S2 [euspeclibcmpd928] | 0.0728 (inactive) |
| NCCc1c[nH]c2ccccc12 [euspeclibcmpd1506] | -0.231 (inactive) |
| NNCc1ccccc1 [euspeclibcmpd1327] | 0.32 (inactive) |
| S=C=NCc1ccccc1 [euspeclibcmpd1105] | 100 (active) |
| CC(=O)c1c(O)cc(C)oc1=O [euspeclibcmpd1006] | 15.5 (active) |
| CN(C)C1C(=O)C(C(N)=O)C(=O)[C@@]2(O)C(=O)C3C(=O)c4c(O)ccc(Cl)c4[C@@](C)(O)[C@H]3C[C@@H]12 (stereo not given in full) [euspeclibcmpd61] | 0.0407 (inactive) |
| NCC(CC(=O)O)c1ccc(Cl)cc1 (stereo not given) [euspeclibcmpd593] | -0.2 (inactive) |
| CN(C)C1C(=O)C(C(N)=O)C(=O)[C@@]2(O)C(=O)C3C(=O)c4c(O)cccc4[C@@](C)(O)[C@H]3C[C@@H]12 (stereo not given in full) [euspeclibcmpd288] | 0.167 (inactive) |
| CC(C)(O)[C@@H]1[C@H]2OC(=O)[C@@H]1[C@]1(O)C[C@H]3O[C@]34C(=O)O[C@H]2[C@]14C [euspeclibcmpd1439] | -0.455 (inactive) |
| C=C(C)[C@@H]1[C@H]2OC(=O)[C@@H]1[C@]1(O)C[C@H]3O[C@]34C(=O)O[C@H]2[C@]14C [euspeclibcmpd1351] | 17.9 (active) |
